The target of this assay is Shiga toxin 2 (Escherichia coli O157:H7) (UniProt P09385+P09386). Nature of the assay: E. coli 0.157:H7 Shiga Toxin SOP - stx2 screening assay. The assay is classed as functional. On the set-up: scale not given: direction of the effect not stated beside the values. The conditions noted are these: 30 µM.
With `Cc1cnn(CC(C)NCc2ccc(-n3cccn3)cc2)c1` (stereo not given), the Percent Effect was -40%.
Under `c1coc(-c2nnc(CN3CCCC(CN4CCCCCC4)C3)o2)c1` (stereo not given) stands -14.6%; under `COc1c(CNC2CCCOc3ccccc32)c(C)nn1C` (stereo not given), -2.26%.
For `O=C(NCCN1CCC(c2cccs2)CC1)c1ccccc1C(F)(F)F`, the Percent Effect is -49.7%.
To `COCCN1C(=O)[C@]2(CC[C@@H]3CN(C(=O)NCC(C)C)C[C@@H]32)N=C1C` belongs -11.7%.
Consider `NCc1cn(-c2ccccc2C(=O)NCc2ccccc2)cn1`, for which the Percent Effect is -5.86%.
Take `Cc1cccc(Cn2c3c(ccc2=O)CCN(Cc2ccoc2)CC3)n1`: the Percent Effect amounted to 2.55%.
Under `Cc1nsc(C(=O)N2CCc3ccccc3C2)n1` stands -13.9%; under `COCCC(=O)N1CC2(CCN(Cc3ccoc3)C2)C1`, -19.5%; under `CN(C)C(=O)CSc1nnc(CCNC(=O)OC(C)(C)C)o1`, -59.4%.
On to `COCCCN1CCCN(C(C)C(=O)Nc2ccnn2C(C)C)CC1` (stereo not given), for which the Percent Effect was found to be 11.2%.
To `CS(=O)(=O)NCc1nnc2n1CCN(Cc1cccs1)C2` belongs 3.79%.
Under `CC(C)(C)c1nnc(CN2CCOC(Cn3cncn3)C2)o1` (stereo not given) stands 8.96%; under `COCCN(C)C[C@@H]1CCC[C@@H]2CN(c3cc(OC)ncn3)C[C@@H]21`, 2.29%; under `CCc1n[nH]c(C2CN(C(=O)c3cc4c(s3)CCCC4)CCO2)n1` (stereo not given), 4.53%.
For `CSCc1cccc(S(=O)(=O)N2CCC(C)CC2)c1`, the Percent Effect is 4.74%.
To `Cc1ccc(-c2cc(CN3CCCC(Cn4cncn4)C3)on2)cc1` (stereo not given) belongs -31.3%; to `Cc1cc(N(C)Cc2cc(C)on2)n2nc(C)c(C)c2n1`, -20%; to `Cc1cccc(C(=O)NC(CN2CCCC2=O)c2ccccc2)n1` (stereo not given), 14%.
Under `CCc1ccc(CNC(=O)NC(C)CN2CCOCC2)s1` (stereo not given) stands -4.66%.
Regarding `Cc1ccc2c(ccn2CCC(=O)N2CCC(C(N)=O)CC2)c1`, the Percent Effect was -2.06%.
To `CCOc1ccccc1OC1CCN(C(=O)c2nc(=O)[nH][nH]2)CC1` belongs -11.2%; to `Cc1csc(N2CCN(C(=O)CCc3nccs3)CC2)n1`, 7.79%.
In the case of `CC(C)CN1CCCC2(CCN(C(=O)c3cnccn3)C2)C1` (stereo not given), the Percent Effect was -7.5%.
As to `CC(C)c1nnc2n1CCN(C(=O)c1ccnc(N(C)C)c1)C2`, the Percent Effect is -7.07%.
As to `CC(C)NC(=O)[C@H]1C[C@@H]2[C@@H](C1)OCCN2Cc1cnn(C)c1`, the Percent Effect was -17.8%.
On to `CC(C)n1ccnc1CN1CCCN(C(=O)COC2CCCC2)CC1`, for which the Percent Effect was -3.07%.
Under `Cc1c(NC(=O)NCC(C)N2CCOCC2)cccc1OC(F)F` (stereo not given) stands 3.31%.
As for `COCc1ncn2c1CN(C(=O)C1CC=CC1)CC2`, the Percent Effect was 0.0561%.
With `Cc1n[nH]c(=O)c2c(NC(=O)CN3CCCC(C(F)(F)F)C3)oc(C)c12` (stereo not given), the Percent Effect is -52.6%.
As for `CS(=O)(=O)N1CC[C@H]2[C@H](C[C@@H](Cn3cncn3)N2CC2CC2)C1`, the Percent Effect was -8.81%.
Under `CN(Cc1ccccc1O)C(=O)NC1CCCN(c2ncccn2)C1` (stereo not given) stands 34%; under `Cc1nn(C)cc1CN1CCC(C2Nc3ccccc3S(=O)(=O)N2)CC1` (stereo not given), 14.6%.
With `Cc1cnn(CC2CCCN2C(=O)c2cnc3n[nH]c(C)c3c2)c1` (stereo not given), the Percent Effect was -40.6%.
Under `Cc1noc(C)c1-c1cnc(CC2CCN(C(=O)c3cc[nH]n3)C2)cn1` (stereo not given) stands 7.65%; under `CCc1nc(CN2CCCN(Cc3cnn(C)c3)CC2)no1`, -4.68%; under `N#Cc1ccnc(N2CCN(Cc3cccc(F)c3)CC2)c1`, 12.2%.
Under `Cc1nn(C)c(N2CCOCC2)c1CNC(C)c1cccnc1` (stereo not given) stands 9.24%.
With `Cc1nc(-c2ccc(Cl)s2)sc1C(=O)NCCS(N)(=O)=O`, the Percent Effect is -17.2%.
To `Cc1noc2nc(C3CCN(Cc4cccnc4)CC3)cc(C(F)F)c12` belongs -52.2%.
